Structures can show the parent of a compound that is named as a salt. ± gives the standard deviation or the standard deviation of the averaged measurements.
Tests used:
Conditions in all cases: 25 µM; exposure: 24-48 hpf
[1] = system: Danio rerio Tg(wt1b:EGFP) embryo, pronephros; assay: glomerular separation, fold change vs DMSO control; higher = glomeruli further apart (abnormal)
Procedure, shortened: (§1)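 Dechorionated Tg(wt1b:EGFP) zebrafish embryos were treated with 25 μM compound in 0.5% DMSO, in HEPES-buffered E3 with 0.003% PTU, from 24 to 48 hpf at 28.5°C. On maximum projections of dorsal pronephros images, 16 hand-placed reference points in Fiji gave distances and angles, and values more than 2 SD from the feature mean were left out. Results are fold changes over the mean of same-day DMSO-treated embryos.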

[2] = system: Danio rerio Tg(wt1b:EGFP) embryo, pronephros; assay: glomerular width (mean of left and right), fold change vs DMSO control; higher = wider glomerulus
Procedure, shortened: as §1

[3] = system: Danio rerio Tg(wt1b:EGFP) embryo, pronephros; assay: fraction of imaged embryos annotated as normal kidney; higher = less nephrotoxic; extreme values may be limits of the assay
Procedure, shortened: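 The value given is the share of embryos in each treatment scored as having a normal kidney. To obtain it, dechorionated Tg(wt1b:EGFP) zebrafish embryos were treated from 24 to 48 hpf at 28.5°C with 25 μM compound in 0.5% DMSO, in 5 mM HEPES-buffered E3 with 0.003% PTU. Pronephroi were imaged by widefield fluorescence (470 nm, 10 z-slices), and every embryo was annotated by hand from maximum projections.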

[4] = system: Danio rerio Tg(wt1b:EGFP) embryo, pronephros; assay: pronephric angle neck segment to proximal convoluted tubule (mean of left and right), fold change vs DMSO control; higher = larger pronephric angle
Procedure, shortened: as §1

Compound	glomerular separation [1]	glomerular width [2]	fraction of imaged embryos annotated as normal kidney [3]	pronephric angle neck segment [4]
OCCOCCN1CCN(C(c2ccccc2)c2ccc(Cl)cc2)CC1 (configuration not stated) [Hydroxyzine dihydrochloride]	0.754 ± 0.2	1.02 ± 0.013	1	0.964 ± 0.048
CC(=O)O[C@H]1C[C@@H]2CC[C@@H]3[C@H](CC[C@@]4(C)[C@H]3C[C@H]([N+]3(C)CCCCC3)[C@@H]4OC(C)=O)[C@@]2(C)C[C@@H]1N1CCCCC1 [Vecuronium bromide]	1.01 ± 0.35	0.967 ± 0.024	1	1.03 ± 0.028
CCN(CC)CCOC(=O)C(Cc1cccc2ccccc12)CC1CCCO1 (configuration not stated) [Nafronyl oxalate]	1.2 ± 0.63	0.945 ± 0.058	0.583	1.04 ± 0.054
O=C1OC(CN2CCOCC2)CN1/N=C/c1ccc([N+](=O)[O-])o1 (configuration not stated) [Furaltadone hydrochloride]	0.859 ± 0.33	1.1 ± 0.021	0.75	0.995 ± 0.015
Cc1cc(O)c(C(=O)N[C@@H](C(=O)N[C@@H]2C(=O)N3C(C(=O)O)=C(CSc4nnnn4C)CS[C@H]23)c2ccc(O)cc2)cn1 [Cefpiramide]	1.22 ± 0.39	0.985 ± 0.089	0.833	0.9442 ± 0.0043
OCc1cc(C(O)CNCCCCCCOCCCCc2ccccc2)ccc1O (configuration not stated) [Salmeterol]	5.53 ± 1.4	0.665 ± 0.017	0	1.65 ± 0.087
Oc1ccc(OCc2ccccc2)cc1 [Monobenzone]	2.85 ± 1.3	0.753 ± 0.068	0.25	1.21 ± 0.018
CCCc1nn(C)c2c(=O)[nH]c(-c3cc(S(=O)(=O)N4CCN(C)CC4)ccc3OCC)nc12 [Sildenafil]	1.12 ± 0.37	0.928 ± 0.045	1	0.9607 ± 0.0012
CC(C[N+](C)(C)C)OC(N)=O (configuration not stated) [Bethanechol chloride]	0.946 ± 0.32	1.023 ± 0.0027	0.833	0.998 ± 0.024
Nc1nc(=O)n([C@@H]2CS[C@H](CO)O2)cc1F [(-)-Emtricitabine]	1.08 ± 0.4	1.06 ± 0.019	0.917	0.999 ± 0.073
CCCCC(=O)O[C@H]1CC[C@H]2[C@@H]3CCc4cc(O)ccc4[C@H]3CC[C@]12C [Estradiol Valerate]	1.02 ± 0.37	0.925 ± 0.016	0.583	1.134 ± 0.0028
CC(=O)[C@H]1CC[C@H]2[C@@H]3C=CC4=CC(=O)CC[C@@]4(C)[C@@H]3CC[C@]12C [Dydrogesterone]	1.29 ± 0.6	1.04 ± 0.02	0.833	0.973 ± 0.012
CN(c1nccc(=O)[nH]1)C1CCN(c2nc3ccccc3n2Cc2ccc(F)cc2)CC1 [Mizolastine]	1.05 ± 0.25	1.1 ± 0.017	0.917	0.937 ± 0.015
CN(C)CCCN1c2ccccc2CCc2ccc(Cl)cc21 [Clomipramine hydrochloride]	1.18 ± 0.38	0.947 ± 0.035	0.667	1.06 ± 0.014
Nc1c(Br)cc(Br)cc1CN[C@H]1CC[C@H](O)CC1 [Ambroxol hydrochloride]	1.05 ± 0.28	0.969 ± 0.036	1	1.003 ± 0.0037
CN(C)CCOC(c1ccccc1)c1ccccc1 [Diphenhydramine hydrochloride]	0.907 ± 0.28	1.03 ± 0.0021	0.75	0.942 ± 0.016
NC(=O)c1ccc[n+]([C@@H]2O[C@H](COP(=O)([O-])OP(=O)(O)OC[C@H]3O[C@@H](n4cnc5c(N)ncnc54)[C@H](O)[C@@H]3O)[C@@H](O)[C@H]2O)c1 [Nadide]	0.955 ± 0.26	1.0386 ± 0.00057	0.75	0.9494 ± 0.0036
C[C@@H]1NC(=O)NC1=O [Methylhydantoin-5-(L)]	0.772 ± 0.24	0.967 ± 0.048	1	0.995 ± 0.031
CN1CCN(CCCN2c3ccccc3Sc3ccc(S(=O)(=O)N(C)C)cc32)CC1 [Thioproperazine dimesylate]	0.945 ± 0.3	0.988 ± 0.028	0.917	0.945 ± 0.046
CC(=O)OCC(=O)[C@@]12N=C(C)O[C@@H]1C[C@H]1[C@@H]3CCC4=CC(=O)C=C[C@]4(C)[C@H]3[C@@H](O)C[C@@]12C [Deflazacort]	1.15 ± 0.41	1.06 ± 0.014	0.25	0.944 ± 0.058
OCCN1CCN(CCCN2c3ccccc3Sc3ccc(Cl)cc32)CC1 [Perphenazine]	0.838 ± 0.23	1.07 ± 0.063	0.917	1.03 ± 0.012
CC(=O)N[C@@H](CS)C(=O)O [Acetylcysteine]	0.784 ± 0.26	1.035 ± 0.0055	0.917	1.0017 ± 0.00093
Clc1ccc(C(Cn2ccnc2)OCc2csc3c(Cl)cccc23)c(Cl)c1 (configuration not stated) [Sertaconazole nitrate]	3.82 ± 1.8	0.727 ± 0.039	0	1.56 ± 0.052
CCOc1ccc(NC(C)=O)cc1 [Phenacetin]	1.14 ± 0.31	1.0834 ± 0.00038	0.667	0.946 ± 0.022
CCN1CCCC(OC(=O)C(c2ccccc2)c2ccccc2)C1 (configuration not stated) [Piperidolate hydrochloride]	0.836 ± 0.28	0.997 ± 0.01	0.75	0.98 ± 0.016
CCC[C@@H]1C[C@@H](C(=O)N[C@@H]([C@H]2O[C@H](SC)[C@H](O)[C@@H](O)[C@H]2O)[C@H](C)Cl)N(C)C1 [Clindamycin hydrochloride]	0.862 ± 0.2	0.964 ± 0.053	0.917	0.995 ± 0.013
NNCCc1ccccc1 [Phenelzine sulfate]	0.964 ± 0.27	1.04 ± 0.016	0.833	0.93 ± 0.067
CCN(CC)CCOc1ccc(C(=C(Cl)c2ccccc2)c2ccccc2)cc1 [Clomiphene citrate (Z,E)]	1.1 ± 0.41	0.981 ± 0.019	0.75	0.974 ± 0.053
